# Laboratory results published in the OligoGym collection.
# Target: PSKH2
# Test: pooled miR-30 sensor sort-seq; sequence = guide strand
# Conditions: shRNA
# Further: reference of the scale not given here.
row,Sequence,sensor-assay potency score (higher = more potent)
1,TAGAAGACTGTGCAGATCCAGG,-0.858
2,TTTTCGACTCTTCACCTGGATG,-1.22
3,TTGCCTTTCAGAATCTTCCTGT,0.856
4,AAATTTTCGACTCTTCACCTGG,0.215
5,TAGTTTGTCTATAAAGTCCTTC,-0.109
6,TTTGTGAGAATAATGTGACTTA,0.516
7,TTTGTCTATAAAGTCCTTCGCC,-0.325
8,TACCATGTAAACTTGATCCTCA,0.763
9,TTGACCTTCGTGCTTGGCCCAA,-1.26
10,TTGGTTTTGACCTTCGTGCTTG,0.0948

# Target: PSMB6
# Test: as above
# Conditions: shRNA
row,Sequence,sensor-assay potency score (higher = more potent)
1,GTATCGGTAACACATCTCCTTA,-1.65
2,TAGGTAGCATCAACATAGCCAT,-0.545
3,TTGCAGACACTCTTCCTTGGTC,-0.171
4,TAGCCATAGATGTAGGAGCTCC,-0.837
5,TTGTTCTGGAGTCCGCCCCCAG,-1.38
6,TCGTGAATAGGTGTCAGCTTGT,-0.101
7,TTCAATGCTGTGGAAACCGAGC,-0.63
8,TTGTCAGTCACTCGATTGGCGA,-1.6
9,TATCGGTAACACATCTCCTTAA,-0.95
10,TCAGCTTGTCAGTCACTCGATT,-0.432
11,TTAAATTTTGCATCAGTACAGG,-0.777
12,AATGCTGTGGAAACCGAGCTGG,-0.331

# Target: PSMC1
# Test: as above
# Conditions: shRNA
row,Sequence,sensor-assay potency score (higher = more potent)
1,TAATGGTTTCATTTGTTCCTGA,-0.172
2,AACTTCAGTAATTTTAACCGGC,0.102
3,TTGAGCAGGACCGAGCAGCCAG,-1.07
4,TTTAATTCTCTCTAACTTCAGT,-0.456
5,TTGTCCTTGTCATCCTTCTTGC,-0.829
6,TTTCTTGTCCTTGTCATCCTTC,0.111
7,TAATTCTCTCTAACTTCAGTAA,-0.505
8,TTCAGCAGTTCCAACATTGTTC,-0.616
9,TTGCCTTGATGTCAGCACCAGA,-0.927
10,AATATCTGCATAGGTCTCCTGG,-0.497
11,TTGTGGTTGAGCAGGACCGAGC,-1.36

# Target: PSMD14
# Test: as above
# Conditions: shRNA
row,Sequence,sensor-assay potency score (higher = more potent)
1,TATCTTCTTCTTCTACAGCCTT,-0.722
2,TTTGTCTTGGTTCATGTCCTAA,-1.03
3,TTAGCAACATCTTCTGTTCCAG,0.0236
4,TAACATTTTTAACAGTGCCAGG,-1.43
5,TTCTTCTACAGCCTTATTGTAA,-1.22
6,AAATTTAGCAACATCTTCTGTT,0.377
7,TACATCCACATGTTCCTCCAAA,-0.84
